Bioassay records as filed in PubChem BioAssay.
G9a inh = blocks human histone lysine methyltransferase G9a; Q96KQ7; G9a H3K9 monomethylation, AlphaScreen, 2 h; Potency, µM (titrated, usually from 102 µM), inactives show at the top dose activity, negative = inhibition, hits mostly inhibitors; hit rate 8.8% among 350,000; note: % is set by controls: 0 for no effect and ±100 for the full control effect; nearly all actives have a fitted effect of over 75% in size
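AlphaScreen read-out: biotin-H3K9 peptide (500 nM) methylation by 20 nM enzyme with 20 uM SAM, 2 h at room temperature after 15 min compound preincubation; anti-monomethyl H3K9 antibody plus donor/acceptor beads, 10 min dark.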
HP1b binding inh = blocks HP1-beta chromodomain binding to methylated histone tails; AID 540317; AlphaScreen HP1-beta / biotin-H3K9me3 peptide binding; hit rate 0.56% among 390,000; Potency, µM (series often up to 114 µM), inactives show at the highest dose activity change, negative = inhibition, hits mostly inhibitors; note: nearly all actives have a fitted effect of over 70% in size
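Compound inhibition of the preformed complex between 50 nM HP1-beta and 50 nM biotinylated H3K9me3 peptide was read by AlphaScreen. Buffer was PBS pH 7.4 with 0.01% Tween-20. Incubations ran 30 min at room temperature, with 10 ug/mL donor/acceptor beads.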
BAZ2B block = blocks human BAZ2B. AlphaScreen BAZ2B-H3K14Ac peptide displacement. Potency, µM (doses to about 114 µM), without a hit: top-dose activity change, negative = inhibition, actives largely listed as inhibitors. hit rate 4.4% among 360,000. AID 504333; note: % is set by controls: 0 for no effect and ±100 for the full control effect; nearly all actives have a fitted effect of over 60% in size
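Multi-concentration screen (max 110 uM) measuring displacement of acetylated histone H3 peptide from BAZ2B by AlphaScreen, using 50 nM protein, 50 nM peptide and 10 ug/mL streptavidin donor plus Ni-chelate acceptor beads.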
ALOX12 inh = inhibitors of human 12S-lipoxygenase ALOX12; purified 12hLO, xylenol orange hydroperoxide absorbance; P18054; AID 1671190; Potency, µM (titrated, usually from 108 µM), for the others: top-dose activity change, negative = inhibition, usual class: inhibitors; hit rate 1.1% among 580,000; note: % is set by controls: 0 for no effect and ±100 for the full control effect
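Hydroperoxide product was detected by ferrous iron/xylenol orange as the 573 to 405 nm absorbance ratio. Arachidonic acid at 40 uM (final) was turned over for 30 min at room temperature by 150 nM human 12hLO, pH 7.0 Hepes buffer, after 15 min compound preincubation.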
PLK1 PBD inh = PLK1 (human) polo-box domain binding inhibition | hit rate 2.8% among 360,000 | AID 720504 | Plk1 PBD binding of FITC phosphopeptide, fluorescence polarization | P53350 | Potency, µM, for the others: max response, negative = inhibition, usual class: inhibitors; note: series mostly up to about 57 µM; % is set by controls: 0 for no effect and ±100 for the full control effect; nearly all actives have a fitted effect of over 65% in size
Target sequence (P53350 whole entry, looked up, the tested form may be a part): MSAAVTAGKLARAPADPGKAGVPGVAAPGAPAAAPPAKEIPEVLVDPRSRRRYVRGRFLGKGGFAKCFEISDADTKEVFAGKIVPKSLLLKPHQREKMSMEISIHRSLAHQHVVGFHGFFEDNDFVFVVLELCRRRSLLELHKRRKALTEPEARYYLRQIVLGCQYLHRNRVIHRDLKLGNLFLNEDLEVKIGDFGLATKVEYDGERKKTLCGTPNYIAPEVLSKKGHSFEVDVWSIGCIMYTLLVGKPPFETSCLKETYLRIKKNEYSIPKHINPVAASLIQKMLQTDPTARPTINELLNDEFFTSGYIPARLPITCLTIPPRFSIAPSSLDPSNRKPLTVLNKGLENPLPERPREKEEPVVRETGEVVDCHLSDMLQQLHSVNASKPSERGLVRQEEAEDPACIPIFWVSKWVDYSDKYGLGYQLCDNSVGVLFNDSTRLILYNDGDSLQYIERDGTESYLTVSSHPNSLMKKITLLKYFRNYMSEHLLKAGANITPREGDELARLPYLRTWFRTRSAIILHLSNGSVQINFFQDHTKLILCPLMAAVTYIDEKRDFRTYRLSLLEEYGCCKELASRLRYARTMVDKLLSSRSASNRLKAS
JMJD2A Tudor = blocks the human JMJD2A Tudor domain | O75164 | Potency, µM (titrated, usually from 114 µM), for the others: at the top dose activity change, negative = inhibition, most hits filed as inhibitors | AlphaScreen JMJD2A-Tudor / H3K4me3 peptide binding | hit rate 4.4% among 390,000; note: % is set by controls: 0 for no effect and ±100 for the full control effect; nearly all actives have a fitted effect of over 50% in size
The depositor's hits bear a star; ? = inconclusive; nt = not tested or not shown; [ ] = dose if it differs, or a comment. Rows were chosen to be rich in hits. Some 9% of all compounds tested hit in one or more screens of this group. Calls come from the whole dose curve; as a rule, active = well fitted curve in the direction sought with a large enough effect; inconclusive = small, poorly fitted or top-dose-only effect, or another doubt; inactive = no such curve, though single readings can be large; an effect the other way counts as inactive or inconclusive. Potency is the fitted concentration of half-maximal effect.

SMILES	G9a inh	HP1b binding inh	BAZ2B block	ALOX12 inh	PLK1 PBD inh	JMJD2A Tudor
c1ccc(OCCCCN2CCOCC2)c(CNC2CCNC2)c1 (stereo not drawn)	nt	nt	nt	32%	nt	nt
Cc1ccc(C)c(NC(=S)N2CCN(c3cccc(C(F)(F)F)c3)CC2)c1	4%[59 µM]	20%	2%	-4%	-6%	0%
c1ccc(-n2cnc3cc(NCc4ccncc4)ccc32)cc1	?	11%	?	12%	-3%	56µM*
OCCOCCOc1ccccc1OCCOCCO	-8%	17%	-1%	-8%	-3%	-9%
O=C(C#Cc1cccc([N+](=O)[O-])c1)c1ccccc1	?	nt	-27%	nt	nt	nt
CCCCC1=CC2=CC(=O)C(C)(OC(=O)C3CCCC3)C(=O)C2=CO1 (stereo not drawn)	?	?	50µM*	16µM*	?	79µM*
CCOc1ccc(NC(=O)Nc2ccc3nsnc3c2)cc1	6%	30%	-8%	-12%	?	-10%
O=C(/C=C(\c1ccc(Cl)cc1)n1cncn1)c1ccc(Cl)cc1	?	2%	-25%	nt	-10%	-14%
Cc1ccc(S(=O)(=O)Oc2ccccc2[N+](=O)[O-])cc1	nt	-1%[57 µM]	nt	6%	2%	-9%
C=CCNc1oc(-c2ccc(OCC)cc2)nc1C#N	2%[59 µM]	8%	-1%	11%	-1%	-20%
O=C(NC(=S)Nc1ccc([N+](=O)[O-])cc1)c1ccco1	nt	nt	nt	-7%	-8%	nt
CSc1nc2c(c(=O)[nH]c(=O)n2C)n1Cc1ccccc1Cl	nt	17%	-3%	-4%	-14%	-14%
CC(=O)NCCc1ccc(O)c(O)c1	2µM*	nt	nt	nt	nt	nt
Cc1ccc(NC(=O)CSc2nnc(C3CC3)n2CC2CCCO2)c(C)c1 (stereo not drawn)	4%	35%	-2%	-12%	-7%	5%
COC(=O)N1C(=O)[C@](c2ccc(Cl)cc2)(C(C)C)N1C(=O)OC	nt	101%	3%	?	24µM*	-3%
Nc1ccc(Oc2ccc([N+](=O)[O-])cc2[N+](=O)[O-])cc1	?	?	-5%	-21%	-4%	?
O=C(c1ccccc1Br)N1CCC(c2nc3ccccc3s2)CC1	16%[0.501 µM]	25%	2%	0%	-19%	-7%
CCOP(=O)(OCC)c1nc(-c2ccc([N+](=O)[O-])cc2)oc1NCc1ccc(C)cc1	nt	nt	nt	10µM*	nt	nt
COC(=O)c1ccccc1SCC(=O)Nc1ccc(N2CCOCC2)cc1	79µM*	-5%	-25%	-2%	-12%	-21%
COc1ccc(OCCSc2ncc(CO)n2C)cc1	5%[2.33 µM]	53%	-1%	5%	-10%	-16%
CC(=O)Nc1ccc(NC(=O)C(C)OC(=O)c2ccc(OCc3c(C)noc3C)cc2)cc1 (stereo not drawn)	-44%[59 µM]	-22%	-34%	-14%	30µM*	?
Cc1ccc(NCCC(=O)c2cccs2)cc1C	32µM*	?	?	-11%	?	56µM*
O=C(N/N=C\c1ccncc1)c1ccc(Br)s1	66%	53%	-14%	495%	0%	-11%
c1cc2c(cc1OCCNC1CCCC1)CCC2	22µM*	nt	56µM*	nt	nt	nt
Cc1cccc(NC(=O)c2nc[nH]c2C(=O)N[C@@H](CCCCNC(=O)OC(C)(C)C)C(=O)OC(C)(C)C)c1	20%[59 µM]	43%	4%	-20%	3%	-16%
SMILES	G9a inh	HP1b binding inh	BAZ2B block	ALOX12 inh	PLK1 PBD inh	JMJD2A Tudor
CCc1ccc(S(=O)(=O)c2cnc3ccc(OC)cc3c2N2CCCC(C)C2)cc1 (stereo not drawn)	-11%[59 µM]	24%	-12%	-18%	nt	-8%
CCN(CC)C(=O)C1CCCN(Cc2ccc3c(c2)OCO3)C1 (stereo not drawn)	8.9µM*	-58%	?	?	1%	7.1µM*
Cn1cc(CNC(=O)C2c3ccccc3Oc3ccccc32)cn1	?	27%	11%	177%	-4%	-9%
O=C(NNC(=S)Nc1ccccc1)c1ccco1	nt	42%	7%	19%	-1%	-5%
CC1CCCN(C2=C(Cl)C(=O)N(c3cccc(Cl)c3)C2=O)C1 (stereo not drawn)	64%[59 µM]	253%	95%	-19%	-18%	93%
CN(C(=O)C1CCCO1)c1nnc(-c2ccncc2)s1 (stereo not drawn)	-48%	22%	11%	38%	-3%	3%
S=C(N/N=C1/CCCCc2ccccc21)NC1CCCCC1	nt	nt	nt	45µM*	nt	nt
COc1cc(NC(=O)/C=C/c2ccccc2)c(C(=O)O)cc1OC	nt	-2%	-5%	-8%	17µM*	-9%[11.4 µM]
CCCN1CCN(CCCNC(=S)Nc2ccc3nc(N4CCN(CC)CC4)cc(C)c3c2)CC1	35µM*	4%	-8%	-17%	8%	-1%
Cc1ccc(C2CC2c2n[nH]c(=S)n2-c2cccc(C)c2)cc1 (stereo not drawn)	14µM*	-19%	-31%	?	24µM*	-27%[11.4 µM]
OCCN(Cc1ccccc1)CC1CC=CCC1 (stereo not drawn)	10µM*	?	79µM*	?	-3%	10µM*
CC[C@@H](C)[C@@H](O)[C@H](C)C(=O)[C@H](C)/C=C(\C)C[C@H](C)[C@@H]1OC(=O)[C@H]1CC	nt	nt	nt	6%	nt	nt
O=C(O)c1ccc(N2C(=O)c3[nH]nc(-c4ccccc4)c3C2c2ccccc2)cc1 (stereo not drawn)	?	4%	6%	1%	-5%	-15%
CNc1sc(C(=O)c2ccc(F)cc2)c(N)c1-c1nc2ccccc2s1	8.9µM*	-29%	50µM*	0%	21µM*	?
Cc1nc2ccc(S(=O)(=O)NC(C(=O)N3CCC(C)CC3)C(C)C)cc2s1 (stereo not drawn)	-23%	29%	6%	12%	-6%	-19%
Cc1ccc2nc(-c3ccccc3)cc(C(=O)NCCCn3ccnc3)c2c1	40%[0.501 µM]	16%	?	10%	-2%	-33%
COc1ccc(OC)c(NC(=S)NCC(c2cccnc2)N2CCOCC2)c1 (stereo not drawn)	3%	8%	5%	-2%	15µM*	-15%
